These results are taken from the supplement of paper PMC10037445.

SMILES strings stand for the structures. ± gives the standard deviation of the averaged measurements. Whole data set: some 2,900 compounds, median “NF-kB SEAP reporter activity, fold change vs agonist alone” near 0.99, cut for the highest 2% near 2.6. Only a selection was taken, and the highest values are over-represented in it overall.

Test [1] relates to RAW-Dual. The test is described as follows: NF-kB SEAP reporter activity, fold change vs agonist alone; cytotoxicity flag (confluency mask): not cytotoxic; higher = enhanced NF-kB activity. In a few lines: (§1)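 RAW-Dual macrophages were seeded in DMEM at 50,000 cells/well in 384-well plates, given 50 nL of library stock by pin tool, and given a PRR agonist 1 h later. Plates were held at 37 °C, 5% CO2 for 20 hours, after which supernatant was read for IRF by QuantiLuc luminescence and for NF-κB by QuantiBlue absorbance at 620 nm. Reporter activity is expressed as fold change over wells that received agonist alone. A well was called cytotoxic when IncuCyte confluency fell below 70% of agonist controls in both mask sets.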

Test [2] concerns RAW-Dual. The test is described as follows: NF-kB SEAP reporter activity, fold change vs agonist alone; higher = enhanced NF-kB activity. Particulars: library stock concentration (final ~1000-fold dilution): 10 mM, cytotoxicity flag (confluency mask): not cytotoxic. In a few lines:
as §1

[3] abbreviates: agonist: ODN 1826 (TLR9) 0.5 ug/mL.
The mark [4] stands for this setting: agonist: Pam2CSK4 (TLR2/6) 0.1 ug/mL.
Setting [5] is: agonist: Pam3CSK4 (TLR2/1) 0.1 ug/mL.

With `C=C1CCC2C(C)(CO)C(O)CCC2(C)C1C/C=C1/C(=O)OCC1O` (stereo not given) (library stock concentration (final ~1000-fold dilution): 10 mM), the “NF-kB SEAP reporter activity” value in test [1] (agonist: LPS (TLR4) 0.1 ug/mL) turned out to be 0.565 ± 0.2; in test [1] (setting [3]) it was 0.418 ± 0.039; in test [1] (setting [4]), 0.96 ± 0.18; in test [1] (setting [5]) it was 0.65 ± 0.11.

On to `C=C1CCC2C(C)(CO)C(O)CCC2(C)C1C/C=C1/C(=O)OCC1O` (stereo not given), for which the “NF-kB SEAP reporter activity” value was 0.933 ± 0.078 in test [2] (agonist: Imiquimod (TLR7) […]) and 0.792 ± 0.1 in test [2] (agonist: MPLA (TLR4) […]).

Consider `Cc1ccc(NC(=O)c2ccnc(C(F)(F)F)c2)cc1-c1cc(OCCO)nc(N2CCOCC2)c1` (library stock concentration (final ~1000-fold dilution): 10 mM), for which the “NF-kB SEAP reporter activity” value turned out to be 1.01 in test [1] (agonist: LPS (TLR4) 0.1 ug/mL), 0.551 in test [1] (setting [3]), 0.265 in test [1] (setting [4]) and 0.438 in test [1] (setting [5]).

Consider `Cc1ccc(NC(=O)c2ccnc(C(F)(F)F)c2)cc1-c1cc(OCCO)nc(N2CCOCC2)c1`, for which the figures for the “NF-kB SEAP reporter activity” value in test [2] (agonist: Imiquimod (TLR7) […]) and in test [2] (agonist: MPLA (TLR4) […]) were 1.03 and 0.836, respectively.

Take `Nc1nc(NCCc2ccc(O)cc2)nc2nc(-c3ccco3)nn12`: the “NF-kB SEAP reporter activity” value in test [2] (agonist: Imiquimod (TLR7) […]) is 1.7; in test [2] (agonist: MPLA (TLR4) […]), 1.36.

As for `CC(C)n1cnc2c(NCCc3ccc(O)cc3)nc(-c3csc4ccccc34)nc21`, the “NF-kB SEAP reporter activity” value in test [2] (agonist: Imiquimod (TLR7) […]) turned out to be 2.38; in test [2] (agonist: MPLA (TLR4) […]), 2.64.

With `CC(C)C(CO)Nc1nc(Nc2cccc(Cl)c2)c2ncn(C(C)C)c2n1` (stereo not given), the results for the “NF-kB SEAP reporter activity” value in test [2] (agonist: Imiquimod (TLR7) […]) and in test [2] (agonist: MPLA (TLR4) […]) were 1.19 and 1.14, respectively.

Take `CC(C)C(CO)Nc1nc(Nc2cccc(Cl)c2)c2ncn(C(C)C)c2n1` (stereo not given) (library stock concentration (final ~1000-fold dilution): 10 mM): the “NF-kB SEAP reporter activity” value in test [1] (agonist: LPS (TLR4) 0.1 ug/mL) stood at 0.715; in test [1] (setting [3]), 1.05; in test [1] (setting [4]), 1.22; in test [1] (setting [5]), 0.679.

Consider `CC(C)n1cnc2c(NCCc3ccc(O)cc3)nc(-c3csc4ccccc34)nc21` (library stock concentration (final ~1000-fold dilution): 10 mM), for which the “NF-kB SEAP reporter activity” value was found to be 3.02 in test [1] (agonist: LPS (TLR4) 0.1 ug/mL), 1.56 in test [1] (setting [3]), 0.535 in test [1] (setting [4]) and 0.662 in test [1] (setting [5]).

Consider `Nc1nc(NCCc2ccc(O)cc2)nc2nc(-c3ccco3)nn12` (library stock concentration (final ~1000-fold dilution): 10 mM), for which the “NF-kB SEAP reporter activity” value in test [1] (agonist: LPS (TLR4) 0.1 ug/mL) is 1.81; in test [1] (setting [3]), 1.56; in test [1] (setting [4]) it was 1.16; in test [1] (setting [5]), 1.41.

Regarding `C=C1CCC2C(C)(COC(=O)CCC(=O)O)C(OC(=O)CCC(=O)O)CCC2(C)C1C=CC1=CCOC1=O` (stereo not given) (library stock concentration (final ~1000-fold dilution): 10 mM), the “NF-kB SEAP reporter activity” value in test [1] (agonist: LPS (TLR4) 0.1 ug/mL) came to 1.34; in test [1] (setting [3]), 0.979; in test [1] (setting [4]), 1.26; in test [1] (setting [5]), 1.02.

With `C=C1CCC2C(C)(COC(=O)CCC(=O)O)C(OC(=O)CCC(=O)O)CCC2(C)C1C=CC1=CCOC1=O` (stereo not given), the “NF-kB SEAP reporter activity” value in test [2] (agonist: Imiquimod (TLR7) […]) amounted to 0.865; in test [2] (agonist: MPLA (TLR4) […]) it was 1.03.

Turning to `CN1CCN(CCCNc2ncc(Cl)c(-c3cc4c(C(=O)NC5CC5)cccc4s3)n2)CC1.Cl.Cl.Cl`, the “NF-kB SEAP reporter activity” value in test [2] (agonist: Imiquimod (TLR7) […]) was found to be 0.215 ± 0.045; in test [2] (agonist: MPLA (TLR4) […]), 0.2944 ± 0.00089.

With `CN1CCN(CCCNc2ncc(Cl)c(-c3cc4c(C(=O)NC5CC5)cccc4s3)n2)CC1.Cl.Cl.Cl` (library stock concentration (final ~1000-fold dilution): 10 mM), the “NF-kB SEAP reporter activity” value in test [1] (agonist: LPS (TLR4) 0.1 ug/mL) stood at 0.313 ± 0.14; in test [1] (setting [3]) it was 0.174 ± 0.0094; in test [1] (setting [4]), 0.0865 ± 0.0023; in test [1] (setting [5]) it was 0.134 ± 0.0077.

In the case of `CCO.N#CC(=C(\N)Sc1ccccc1N)/C(C#N)=C(/N)Sc1ccccc1N`, the figures for the “NF-kB SEAP reporter activity” value in test [2] (agonist: Imiquimod (TLR7) […]) and in test [2] (agonist: MPLA (TLR4) […]) were 0.206 and 0.236, respectively.

As for `CCO.N#CC(=C(\N)Sc1ccccc1N)/C(C#N)=C(/N)Sc1ccccc1N` (library stock concentration (final ~1000-fold dilution): 10 mM), the “NF-kB SEAP reporter activity” value amounted to 0.241 in test [1] (agonist: LPS (TLR4) 0.1 ug/mL), 0.368 in test [1] (setting [3]), 0.0792 in test [1] (setting [4]) and 0.146 in test [1] (setting [5]).

For `CCn1cc(C(=O)O)c(=O)c2cc(F)c(N3CCN(C)CC3)cc21.CS(=O)(=O)O` (library stock concentration (final ~1000-fold dilution): 10 mM), the “NF-kB SEAP reporter activity” value in test [1] (agonist: LPS (TLR4) 0.1 ug/mL) amounted to 0.962; in test [1] (setting [3]), 1.03; in test [1] (setting [4]), 1.11; in test [1] (setting [5]), 1.12.

On to `CCn1cc(C(=O)O)c(=O)c2c(N)c(F)c(NC3CCCCC3)cc21`, for which the entries for the “NF-kB SEAP reporter activity” value in test [2] (agonist: Imiquimod (TLR7) […]) and in test [2] (agonist: MPLA (TLR4) […]) were 1.75 and 1.95, respectively.

Regarding `CCOC(=O)c1ccc(NC2CCCCC2)c(N)c1` (library stock concentration (final ~1000-fold dilution): 10 mM), the “NF-kB SEAP reporter activity” value in test [1] (agonist: LPS (TLR4) 0.1 ug/mL) was determined as 2.07; in test [1] (setting [3]), 1.28; in test [1] (setting [4]), 0.963; in test [1] (setting [5]), 1.09.

For the compound `CCOC(=O)c1ccc(NC2CCCCC2)c(N)c1`, the “NF-kB SEAP reporter activity” value in test [2] (agonist: Imiquimod (TLR7) […]) turned out to be 1.14; in test [2] (agonist: MPLA (TLR4) […]) it was 1.57.

For `CCn1cc(C(=O)O)c(=O)c2cc(F)c(N3CCN(C)CC3)cc21.CS(=O)(=O)O`, the figures for the “NF-kB SEAP reporter activity” value in test [2] (agonist: Imiquimod (TLR7) […]) and in test [2] (agonist: MPLA (TLR4) […]) were 0.916 and 0.878, respectively.

As to `CCn1cc(C(=O)O)c(=O)c2c(N)c(F)c(NC3CCCCC3)cc21` (library stock concentration (final ~1000-fold dilution): 10 mM), the “NF-kB SEAP reporter activity” value was determined as 4.89 in test [1] (agonist: LPS (TLR4) 0.1 ug/mL), 2.9 in test [1] (setting [3]), 1.85 in test [1] (setting [4]) and 3.32 in test [1] (setting [5]).

Turning to `O=C1C2C3CCC(C3)C2C(=O)N1CC1CCCCC1CN1CCN(c2nsc3ccccc23)CC1` (stereo not given), the “NF-kB SEAP reporter activity” value was found to be 0.878 in test [2] (agonist: Imiquimod (TLR7) […]) and 1.06 in test [2] (agonist: MPLA (TLR4) […]).

`O=C1C2C3CCC(C3)C2C(=O)N1CC1CCCCC1CN1CCN(c2nsc3ccccc23)CC1` (stereo not given) (library stock concentration (final ~1000-fold dilution): 10 mM): the “NF-kB SEAP reporter activity” value in test [1] (agonist: LPS (TLR4) 0.1 ug/mL) was 0.728; in test [1] (setting [3]), 0.931; in test [1] (setting [4]), 0.983; in test [1] (setting [5]) it was 1.07.

`O=C(Nc1ccc([N+](=O)[O-])cc1Cl)c1cc(Cl)ccc1O` (library stock concentration (final ~1000-fold dilution): 10 mM): the “NF-kB SEAP reporter activity” value in test [1] (agonist: LPS (TLR4) 0.1 ug/mL) is 6.96; in test [1] (setting [3]), 0.713; in test [1] (setting [4]) it was 0.379; in test [1] (setting [5]), 0.527.

With `O=C(Nc1cc(C(F)(F)F)ccc1N1CCCCC1)c1ccncc1` (library stock concentration (final ~1000-fold dilution): 10 mM), the “NF-kB SEAP reporter activity” value in test [1] (agonist: LPS (TLR4) 0.1 ug/mL) turned out to be 0.802; in test [1] (setting [3]), 0.875; in test [1] (setting [4]) it was 0.764; in test [1] (setting [5]) it was 0.771.
